For 40 compounds, Potency results are on record in PubChem BioAssay (Tox21).

SMILES strings stand for the structures. Records with an inconclusive call do not appear. Entries that show only a call come without a potency. Active and inactive are the calls of the source. Calls follow the shape of the dose curve; as a rule, active = well fitted cell-killing curve with a large enough effect in the repeat runs; inconclusive = weak or mixed curves, or effect the other way; inactive = flat fitted curve, though single readings scatter.
Potency is read from the fitted curve at half-maximal effect.

The nature of this assay: qHTS RealTime-Glo MT Cell Viability Assay in HEK293 cells - 8 hour (AID 1224887). Also: nearly all actives have a fitted effect of over 50% in size. The following applies: RealTime-Glo luminescence; series mostly up to 76.8 µM. The source says: U.S. Tox21 Program National Center for Advancing Translational Sciences [NCATS] NIH Chemical Genomics Center [NCGC] U.S. Environmental Protection Agency [EPA] National Institutes of Environmental Health Sciences [NIEHS] National Toxicology Program [NTP] U.S. Food and Drug Administration [FDA] Tox21 Assay Overview: Measure of cell viability is critical in the cell-base assay. Analysis of cell viability is necessary for the characterization of cell responses to cytotoxic drugs and environmental stress. A RealTime-Glo MT Cell Viability Assay to monitor cell viability in real time of continues cell culture during 40 hours of compound treatment was used to screen Tox21 10K library compounds in Hek293 cells. The RealTime-Glo MT Cell Viability Assay is a nonlytic, homogeneous, bioluminescent method to measure cell viability in real time using a simple, plate-based method. The assay involves adding NanoLuc luciferase and a cell-permeant prosubstrate to cells in culture. Viable cells reduce the proprietary prosubstrate to generate a substrate for NanoLuc luciferase. This substrate diffuses from cells into the surrounding culture medium, where it is rapidly used by the NanoLuc Enzyme to produce a luminescent signal. The signal correlates with the number of viable cells, making the assay well suited for cytotoxicity studies.
Tox21 Assay Protocol Summary: The mixture of Hek293 cell suspension and reagents were dispensed at 600cells/6 ul/well in 1536-well tissue culture treated black solid bottom plates using a Multidrop dispenser. After the assay plates were incubated at a 37 C/5% CO2 incubator for 5 hours, 23 nL of compounds dissolved in DMSO, positive and negative controls was transferred to the assay plate by a pintool work station. The plates were incubated at 37 C for 40 hours. The luminescence intensity were measured at 0h, 8h, 16h, 24h, 32h and 40h time points using ViewLux plate reader during compound treatment.
Background: qHTS replaces the single test concentration by a dilution series.
For `Cc1cccc(Oc2ccccc2)c1`, the Potency result was “inactive”.
For `COCCCCCCCCOCCC[Si](C)(O[Si](C)(C)C)O[Si](C)(C)C`, the Potency result is “inactive”.
Consider `C=CC[N+]1([C@H]2C[C@H]3[C@@H]4CC[C@H]5C[C@H](OC(C)=O)[C@@H](N6CCCCC6)C[C@]5(C)[C@H]4CC[C@]3(C)[C@H]2OC(=O)CC)CCCCC1`, for which the Potency result is “inactive”.
Turning to `CN1CCC(OC(c2ccccc2)c2ccccc2)CC1`, the Potency entry was “inactive”.
For the compound `O=C=NC1CCC(CC2CCC(N=C=O)CC2)CC1` (stereo not given), the Potency entry was “inactive”.
Regarding `Cc1cccc(OCCOc2cccc(C)c2)c1`, the Potency entry was “inactive”.
The entry for `CCCCCCCCC(CO)CCCCCC` (stereo not given) is “inactive”; for `Cn1sccc1=O` it is “inactive”; for `CCCc1ccccc1` it is “inactive”.
`CC(C)(C)c1ccc(S)cc1`: the Potency result is “inactive”.
On to `CCCC(=O)OCC`, for which the Potency result was “inactive”.
The entry for `Cc1ccc(C(C)c2ccc(C)c(C)c2)cc1C` is “inactive”.
As to `CN(C)CC[C@@H](c1ccc(Br)cc1)c1ccccn1`, the Potency result is “inactive”.
Turning to `Cc1occc1S`, the Potency entry is “inactive”.
On to `CCCCCOC(=O)COc1cc(N2C(=O)C3=C(CCCC3)C2=O)c(F)cc1Cl`, for which the Potency result is “inactive”.
In the case of `CC(C)NCC(O)c1cc(O)cc(O)c1` (stereo not given), the Potency result is “inactive”.
The value for `CC(=O)N(O)CCCCCNC(=O)CCC(=O)N(O)CCCCCNC(=O)CCC(=O)N(O)CCCCCN` was “inactive”; that for `CCN1CCC[C@H]1CNC(=O)c1c(OC)ccc(Br)c1OC` was “inactive”.
With `O=C(O)COC(=O)Cc1ccccc1Nc1c(Cl)cccc1Cl`, the Potency entry was “inactive”.
With `CCCC(C)C`, the Potency result is “inactive”.
The entry for `CCOC(=O)CC(C)C` is “inactive”; for `COc1ccccc1OC(=O)Oc1ccccc1OC` it is “inactive”; for `Cc1ccccc1N=Nc1ccc(N=Nc2c(O)ccc3ccccc23)c(C)c1` it is “inactive”.
Take `C=CC(=O)OCC(C)OCC(C)OCC(C)OC(=O)C=C` (stereo not given): the Potency entry is “inactive”.
The value for `CC(=O)OC/C=C/c1ccccc1` was “inactive”; that for `Nc1ccc(C(=O)Nc2ccccc2N)cc1` was “inactive”.
The entry for `c1ccc(CNCc2ccccc2)cc1` is “inactive”; for `NCCCOCCOCCOCCCN` it is “inactive”; for `Cc1nc2ccccc2n1Cc1ccc(Cl)cc1` it is 8.49 µM (active).
In the case of `c1ccc(-c2nc[nH]c2-c2ccccc2)cc1`, the Potency result was “inactive”.
Consider `O=S(=O)(O)c1ccc(O)c2ncccc12`, for which the Potency entry is “inactive”.
Take `CCCCCCCCCCCCCCC1CO1` (stereo not given): the Potency result is “inactive”.
Consider `CCCCCCCCCC=O`, for which the Potency result is “inactive”.
Turning to `CCCCOc1cc(C(=O)OCCN(CC)CC)ccc1N`, the Potency result was “inactive”.
Regarding `NC1CCN(c2nc3c(cc2F)c(=O)c(C(=O)O)cn3-c2ccc(F)cc2F)C1` (stereo not given), the Potency result is “inactive”.
As to `CC(C(=O)O)c1ccc(C(=O)c2ccccc2)s1` (stereo not given), the Potency result is “inactive”.
With `CC1=CCC(C(C)C)C=C1` (stereo not given), the Potency entry is “inactive”.
Turning to `COc1ccc([C@@H]2Sc3ccccc3N(CCN(C)C)C(=O)[C@@H]2OC(C)=O)cc1`, the Potency entry is “inactive”.
In the case of `CC(C)CCCC(C)CCO` (stereo not given), the Potency entry was “inactive”.
The value for `Cc1ccc(C(=O)C(C)CN2CCCCC2)cc1` (stereo not given) was “inactive”.
